HIV TAR-Tat: HIV-1 TAR-Tat binding disruption. z-score (test concentration not listed). 100,000 compounds, 0.6% hits. AID 1259389. HIV-1 TAR RNA, Tat peptide displacement FRET; active compounds read high; active = z-score of 3 or more in at least 2 runs
CDC25B CDK2 inh: human CDC25B-CDK2/CyclinA binding inhibition; P30305+P24941; HTRF CDC25B-CDK2/CyclinA binding, anti-His/anti-Flag; active compounds read high; z-score (test concentration not listed); 94,000 compounds, 0.72% hits; in the data active = z-score above about 3.2
Of the large screens only hits and unclear results are named; the others gave an inactive call. Sampled rows, rich in hits. Any-hit rate of the full collection: about 0.86%.

O=S(=O)(O)c1cc[n+]([O-])cc1	CDC25B CDK2 inh 4.4 (no result: HIV TAR-Tat)
N#CC1=C2SCN(Cc3ccccc3)CN2C(=O)CC1c1cccs1 (stereo unspecified)	CDC25B CDK2 inh 5.2
Cn1c(=O)c2cc(C(=O)NCc3ccco3)sc2c2ccc(Cl)cc21	none
CCN(CC)c1ccc(NC(=O)CSc2ccsc2[N+](=O)[O-])c(C)c1	HIV TAR-Tat 11.7
COc1cccc(-c2nc3c(c(=O)[nH]2)Cc2ccccc2O3)c1O	none
Cc1ccc(Cc2nnc(-c3cc(N)ccc3F)o2)cc1	HIV TAR-Tat 34 (no result: CDC25B CDK2 inh)
O=C1CC(c2ccccc2)=Nc2cccnc2N1	none
O=C1CC(c2nc3ccccc3n2Cc2ccc(F)cc2)CN1Cc1ccccc1 (stereo unspecified)	none
CC(C)(C)c1nc2scc(-c3ccccc3)c2c(=O)o1	CDC25B CDK2 inh 5.9
O=C1CN(Cc2ccccc2F)S(=O)(=O)c2ccccc2N1Cc1ccc(F)cc1	none (no result: CDC25B CDK2 inh)
CC(C)Cn1c(CCc2ccccc2)nnc1SCc1nc(-c2cccs2)no1	none
Cc1csc(NC(=O)CSc2nnc(-c3cc4ccccc4o3)n2-c2ccccc2)n1	none (no result: CDC25B CDK2 inh)
O=C1C[C@@H](c2ccc(O)cc2)Oc2cc(O)cc(O)c21	none (no result: CDC25B CDK2 inh)
O=C(Nc1ccc2snnc2c1)NC1CCCCC1	none
Clc1ccc(-c2noc(CCCCc3nc4ccccc4[nH]3)n2)cc1	none
CCc1nnc(NC(=O)c2cc(=O)n3c(nc4ccccc43)s2)s1	HIV TAR-Tat 3.8 (no result: CDC25B CDK2 inh)
COc1cccc2c1Oc1[nH]c(-c3ccc(O)cc3)nc(=S)c1C2	none
COC(=O)c1ccc(Nc2cc(N3CCOCC3)c3noc4c3c2C(=O)c2ccccc2-4)cc1	CDC25B CDK2 inh 7.56
O=c1c(O)c(-c2ccccc2)oc2cc(O)cc(O)c12	none (no result: CDC25B CDK2 inh)
O=C(Nc1ccc2nc3n(c(=O)c2c1)CCCCC3)C(=O)N1CCc2ccccc21	none
CO/N=C(/C(=O)N[C@@H]1C(=O)N2C(C(=O)O)=C(COC(C)=O)CS[C@H]12)c1csc(N)n1	none (no result: CDC25B CDK2 inh)
Oc1ccc2c(c1)O[C@H](c1ccc(O)c(O)c1)[C@@H](O)C2	none (no result: CDC25B CDK2 inh)
CCOc1ccc(-c2noc(CSc3nnc(C)n3-c3ccc(OC)cc3)n2)cc1	none
COC(=O)/C=C(/Nc1ccc(Cl)cc1)C(=O)OC	none (no result: HIV TAR-Tat)
O=C(Cn1nc2c(cc1=O)CCCC2)Nc1ccccc1Br	none (no result: CDC25B CDK2 inh)
CCOC(=O)c1c(C)oc2ccc(N(C(=O)C3CCCCC3)S(=O)(=O)c3cccs3)cc12	none
O=C(c1cc(O)c(O)c(O)c1)c1ccc(O)c(O)c1O	HIV TAR-Tat 32.5 (no result: CDC25B CDK2 inh)
Cc1ccccc1N1CSC2=C(C#N)C(c3ccccc3)CC(=O)N2C1 (stereo unspecified)	CDC25B CDK2 inh 5.4
CC(C)NCC(O)COc1ccc(COCCOC(C)C)cc1 (stereo unspecified)	CDC25B CDK2 inh 5.2
Cn1c(C(F)(F)F)nnc1S(=O)(=O)Cc1ccc(-c2csnn2)cc1	CDC25B CDK2 inh 16 (no result: HIV TAR-Tat)
COc1ccccc1-c1cc(C(=O)O)c2ccccc2n1	none
Cc1c(-c2nc(-c3ccc(Cl)cc3)no2)nnn1-c1cccc(F)c1	none (no result: CDC25B CDK2 inh)
N#CC1=C2SCN(c3cccc(Cl)c3)CN2C(=O)CC1c1ccccc1 (stereo unspecified)	CDC25B CDK2 inh 9.2
Cc1ccc(C2Nc3ccccc3NC3=C2C(=O)CC(c2cccs2)C3)cc1 (stereo unspecified)	none
Cc1ccc(N2CSC3=C(C#N)C(c4ccccc4)CC(=O)N3C2)cc1Cl (stereo unspecified)	CDC25B CDK2 inh 5.6
O=c1cc(CSc2ccc(Cl)cc2)[nH]c2[nH]n(-c3ccccc3)c(=O)c12	HIV TAR-Tat 4.63
CCCC(C)NC(=O)CN1c2ccc(Br)cc2-c2ccccc2S1(=O)=O (stereo unspecified)	none
c1nc(NCCc2ccc3c(c2)OCO3)c2c3c(sc2n1)CCCC3	none (no result: CDC25B CDK2 inh)
Cc1c2c(=O)n(-c3ccccc3)[nH]c2cc(=O)n1Cc1ccco1	HIV TAR-Tat 9.6
COc1ccc2nc(NC(=O)c3cc(CN4CCCC4)on3)sc2c1	none (no result: CDC25B CDK2 inh)
Cc1c(N)ccc2[nH]c(-c3ccc(N)cc3)nc12	none
Cc1c(Cl)cccc1N1CSC2=C(C#N)C(c3cccs3)CC(=O)N2C1 (stereo unspecified)	CDC25B CDK2 inh 7.9
C=CC1=C(C(=O)O)N2C(=O)[C@@H](NC(=O)C(=NOCC(=O)O)c3csc(N)n3)[C@H]2SC1	HIV TAR-Tat 26 (no result: CDC25B CDK2 inh)

Source: PubChem BioAssay (Center for Chemical Genomics, University of Michigan)
